Out of some 410,000 compounds screened, about 2,000 (0.49%) were called active. Not shown: some 8% with an inconclusive outcome. The sample holds actives, similar compounds and a random draw of the others, so the mix is not that of the screen. A number with no mark means an inactive call. Calls follow the shape of the full dose curve; tested in HEK293 reporter line.
Potency is read from the fitted curve at half-maximal effect.

The test in a line: qHTS Assay for Foot and Mouth Disease Virus Antivirals: Primary Screen against the MLPCN compound library. Also: nearly all actives have a fitted effect of over 55% in size. The following applies: FMDV antiviral cell-based qHTS; series mostly up to 57.9 µM; activity, negative = inhibition: at the top concentration.
As for `COc1ccc(CN2CCN(Cc3ccc(C(F)(F)F)cc3)CC2)c(OC)c1`, the “activity, negative = inhibition” value is -30.9%.
The same measure, in the same setting: the figure for `CCOc1ccc(S(=O)(=O)N2CCC(n3c(C)nc4cccnc43)CC2)cc1` is -46.6%; for `CC1CCCCN1C(=O)CSc1c2c(nc3cc(Cl)ccc13)CCCC2` (stereo not drawn) it is -37.7%.
Regarding `CCOc1cc(CNCc2ccncc2)cc(Br)c1OCc1ccccc1F`, the “activity, negative = inhibition” value is -37%.
Same read-out and setting: the value for `Cc1cccc(NC(=O)/C(C#N)=C\c2ccc(C(=O)O)cc2)c1` was -31%.
Take `CCOC(=O)C1CCCN(S(=O)(=O)c2cc3c(cc2Cl)NC(=O)CO3)C1` (stereo not drawn): the “activity, negative = inhibition” value is -31%.
Same read-out and setting: the value for `Nc1cc(-c2ccc(Br)cc2)nn1S(=O)(=O)c1ccccc1` was -33%; that for `COc1cccc(-c2nc(CS(=O)(=O)CC(=O)NCCCc3ccccc3)c(C)o2)c1` was -31.5%; that for `CN(c1ccccc1)S(=O)(=O)c1cccc(C(=O)Nc2cccc(C(=O)NC3CC3)c2)c1` was -47.3%.
As for `COC(=O)C1=C(c2ccc(-c3ccccc3)c(F)c2)C[C@@H]2CC[C@H]1N2C(=O)NC1CCCCC1`, the “activity, negative = inhibition” value was -39.4%.
Same read-out and setting: the value for `CC(C)Oc1ccc(C(=O)Nc2nc3c(s2)CC(C(C)(C)C)CC3)cc1` (stereo not drawn) was -30.1%; that for `CC1(Cc2cc(Cl)ccc2C(F)(F)F)C(=O)Nc2c(Cl)cccc21` (stereo not drawn) was -32.7%.
Still for that read-out and setting: the figure for `CCNc1nc2c(c(=O)n(Cc3ccccc3)c(=O)n2C)n1Cc1ccccc1` is -32.7%; for `O=Cc1cc(Cl)ccc1OCCN1CCC(Cc2ccccc2)CC1` it is -35.1%.
On to `Cc1nc(NC(=O)/C=C/c2ccc(C(C)(C)C)cc2)sc1C(=O)N(C)C`, for which the “activity, negative = inhibition” value is -38.4%.
Regarding `COc1ccc(/C=N/NC(=O)c2nonc2C)cc1`, the Potency was 11.2 µM (active).
With `O=C(CSc1nnc2c(Cl)cc(Cl)cn12)N1CCOCC1`, the “activity, negative = inhibition” value is -14.8%.
Take `COc1ccc(CCNC(=S)N2CCC(C(=O)c3ccc(F)cc3)CC2)cc1OC`: the “activity, negative = inhibition” value was -11.8%.
As to `c1ccc(-c2nnc(-c3ccccn3)s2)nc1`, the Potency was 14.1 µM (active).
Turning to `Cc1ccc(Nc2c(C(C)C)c(C)c(C#N)c3nc4ccccc4n23)cc1`, the “activity, negative = inhibition” value was -30.2%.
For `CCOc1ccc(C(=O)N(Cc2cc(OC)c(OC)c(OC)c2)c2ccccn2)cc1`, the “activity, negative = inhibition” value is -32.4%.
`CN(CC(=O)NCc1ccccc1)CC(=O)Nc1ccc(Cl)c(C(F)(F)F)c1`: the “activity, negative = inhibition” value is -31.1%.
Still for that read-out and setting: the value for `Cc1cc(C)c2nc(C(F)(F)F)nc(N3CCN(C(=O)c4ccco4)CC3)c2c1` was -37.6%; that for `CCc1nc2ccc(C(=O)Nc3cc(-c4ccccc4)ccc3OC)cn2c1N(C=O)CCC(C)C` was -32.4%.
Still for that read-out and setting: the value for `COc1ccccc1NC(=O)C1=C(C)NC(SCC(=O)c2ccccc2)=C(C#N)C1c1ccco1` (stereo not drawn) was -22.4%.
In the case of `CCOC(=O)c1sc(=S)n(C)c1NC(=O)c1ccccc1`, the “activity, negative = inhibition” value was -30.6%.
With `COc1ccc(CCNC(=O)/C(C#N)=C/c2ccc(OCC(=O)NCC3CCCO3)cc2)cc1OC` (stereo not drawn), the “activity, negative = inhibition” value was -28.3%.
The same measure, in the same setting: the value for `CC(=O)N1CCc2cc(S(=O)(=O)CCC(=O)N3CCN(c4cc(C)ccc4C)CC3)ccc21` was -32.1%.
The same measure, in the same setting: the value for `O=C(OC(C(=O)Nc1ccc(Cl)cc1C(F)(F)F)c1ccccc1)c1c(Cl)cccc1Cl` (stereo not drawn) was -33.4%; that for `COc1cc(C)c(-c2[nH]ncc2-c2csc(C)n2)c(O)c1` was -38.2%.
In the case of `COc1cc2[nH]c(=S)nc(NC3CCCCCC3)c2cc1OC`, the “activity, negative = inhibition” value is -38.7%.
Turning to `Cc1ccc(N(Cc2cc(=O)[nH]c3ccccc23)C(=O)CCl)cc1`, the Potency is 20 µM (active).
As for `Cc1ccc(-n2ncc3c(N4CCN(c5ccc(F)cc5)CC4)ncnc32)cc1`, the “activity, negative = inhibition” value was -27.8%.
On the same count and under the same terms, the value for `CCOc1ccc(-c2nnc(NC(=O)COc3ccccc3F)o2)cc1` was 119%; that for `COc1ccc(/C=N/Nc2cc(C)nc3ccccc23)cc1` was -31%.
Same read-out and setting: the figure for `CN1/C(=C\C(=O)c2ccco2)C(C)(C)c2ccccc21` is -42.8%.
The same measure, in the same setting: the value for `CSc1nc2ccccc2n1C(=O)NC1CCCCC1` was -34.5%.
As for `N=c1oc2ccccc2cc1C(=O)Nc1ccccc1`, the Potency was 11.2 µM (active).
As for `COc1cccc(-n2c(/C=C\c3ccc(Cl)cc3)nc3ccccc3c2=O)c1`, the “activity, negative = inhibition” value is -32.4%.
In the case of `O=C(O)c1ccc(N/N=C/c2cc(Br)cs2)cc1`, the Potency was 11.2 µM (active).
On to `CC(C)(C)OC(=O)C[C@@H]1C/C=C\C[C@@H](CC(=O)N[C@@H](CO)Cc2ccccc2)C(=O)NC[C@@H](c2ccccc2)OC1=O`, for which the “activity, negative = inhibition” value was -31.5%.
On the same count and under the same terms, the figure for `CCCCCn1nc(C(=O)OCC(=O)c2c(N)n(C)c(=O)n(C)c2=O)c2ccccc2c1=O` is -32.9%; for `COC(OC)c1ccnc(-c2ccc(OC(=O)c3ccc(F)cc3)cc2)n1` it is -38.9%; for `C=CCn1c(SCc2nc3c(c(=O)[nH]c(=O)n3CCCC)n2CCC)nnc1-c1ccccc1` it is -30.8%.
Turning to `O=C(CCS(=O)(=O)c1ccccc1)Nc1ccccc1-c1nc2ccccc2s1`, the “activity, negative = inhibition” value is -30.5%.
As for `Cc1cccc(/C(N)=N/OC(=O)c2ccc(Cl)cc2Cl)c1`, the Potency was 20 µM (active).
`CCOc1ccc(N2C(=O)S/C(=C\c3cc(OC)c(OC)c(OC)c3)C2=O)cc1`: the Potency was 10 µM (active).
Consider `Cc1ccc(S(=O)(=O)N2CCN(C(=O)/C=C/c3ccccc3)CC2)cc1C`, for which the “activity, negative = inhibition” value is -31.7%.
In the case of `Cn1c2ccccc2c(=O)c2ccc(C#CC3(O)CCCCC3)cc21`, the Potency was 17.8 µM (active).
With `CC(=O)c1sc(NC(=O)C2CC(=O)N(Cc3ccccc3)C2)nc1-c1ccccc1` (stereo not drawn), the “activity, negative = inhibition” value is -35.6%.
On to `Cc1cc(CN(C)C(=O)c2cc(COc3ccc4ncccc4c3)on2)on1`, for which the “activity, negative = inhibition” value was -33.2%.
On to `COc1ccc(-c2cc3c(=O)n(CC(=O)Nc4cccc(Cl)c4)nc(C)n3n2)cc1`, for which the “activity, negative = inhibition” value was -34.4%.
Consider `Cn1ncc(S(=O)(=O)Cc2ccccc2)c(Cl)c1=O`, for which the Potency was 20 µM (active).
Take `CC12CN(C(=O)c3ccco3)CC(c3ccccc3)(CN(C(=O)c3ccco3)C1)C2=O`: the “activity, negative = inhibition” value is -31%.
Still for that read-out and setting: the figure for `Cc1ccccc1OCc1nnc(SCC(=O)Nc2c(C)n(C)n(-c3ccccc3)c2=O)n1-c1ccccc1` is -43.3%.
The same measure, in the same setting: the figure for `CCCn1nc(C(=O)Nc2nc(-c3ccccn3)cs2)c2ccccc2c1=O` is -35.2%.
The same measure, in the same setting: the figure for `Cc1ccccc1C(c1c(C)n(C)n(-c2ccccc2)c1=O)c1c(C)n(C)n(-c2ccccc2)c1=O` is -19%.
`CSc1ccc(NC(=O)N2CC=C(n3c(=O)[nH]c4ccccc43)CC2)cc1`: the “activity, negative = inhibition” value was -19.7%.
The same measure, in the same setting: the figure for `Cc1ccc(/C=C/c2nc3ccccc3c(=O)n2CCc2ccccc2)cc1` is -32.9%; for `CCOc1ccc(CCNC(=O)COC(=O)COc2cc(C)cc(C)c2)cc1OCC` it is -24.7%.
`O=c1[nH]c(SCc2ccccc2Cl)nc2c1cnn2-c1ccccc1`: the “activity, negative = inhibition” value is -30.8%.
`COc1ccccc1N1CCN(c2nc(CNC(=O)c3sc(C)nc3C)nc3ccccc23)CC1`: the “activity, negative = inhibition” value is -13.5%.
Still for that read-out and setting: the figure for `CN(c1ccccc1)S(=O)(=O)c1ccc(C(=O)NCCc2ccc(F)cc2)cc1` is -32.5%; for `CCCCn1c(=O)[nH]c(=O)c2c1nc(CN1C(=O)c3ccccc3S1(=O)=O)n2CCC` it is -41.4%.
On the same count and under the same terms, the value for `O=C(NC1CC1)C1CCN(S(=O)(=O)c2cc([N+](=O)[O-])ccc2Cl)CC1` was -11.8%.
On to `Cc1cc(S(=O)(=O)N2CCN(c3ccccc3F)CC2)ccc1-n1cnnn1`, for which the “activity, negative = inhibition” value is -37.1%.
Turning to `O=C(NCCN1CCC(n2c(=O)[nH]c3ccccc32)CC1)c1ccc(Cl)cc1`, the “activity, negative = inhibition” value was -37.5%.
For `CCn1nc(-c2ccccc2)c2nc3ccccc3nc21`, the “activity, negative = inhibition” value is -34.2%.
Same read-out and setting: the value for `CC(C)NC(=S)NN(c1ccccc1)c1ccccc1` was -35.6%; that for `CN(c1ccccc1)S(=O)(=O)c1ccc(C(=O)Nc2ccncc2)cc1` was -22.9%; that for `Cc1cc(C)n2c(Nc3c(C)cccc3C)c(-c3ccccn3)nc2n1` was -37.5%.
For the compound `Cc1cccc(C)c1NC(=O)Cn1c(=O)n(Cc2ccco2)c(=O)c2ccc(C(=O)NC3CCCC3)cc21`, the “activity, negative = inhibition” value is -30.3%.
Take `Cc1ccc(-c2cc(-c3ccccc3)no2)c(O)c1`: the Potency was 5.01 µM (active).
Take `O=C(Nc1ccc2nc(SCCOc3ccccc3)sc2c1)c1ccc2c(c1)OCO2`: the “activity, negative = inhibition” value was -33.5%.
Consider `CCOC(=O)c1sc2ccc(S(=O)(=O)N3CCCCC3)cc2c1N`, for which the Potency is 17.8 µM (active).
Still for that read-out and setting: the figure for `CCc1ccc2oc(-c3cc(N=Cc4cccc(OC)c4O)ccc3O)nc2c1` is 20 µM (active).
Consider `COc1cc(NC(=O)c2ccc3oc(=O)c(S(=O)(=O)c4ccccc4)cc3c2)cc(OC)c1`, for which the “activity, negative = inhibition” value was -26.9%.
The same measure, in the same setting: the figure for `COc1ccccc1-c1nc(-c2ccccc2)nc(N2CCN(C)CC2)c1C#N` is -30.4%.
The same measure, in the same setting: the figure for `COc1ccc2c(c1)C1(C)CC(C)(C)N2C(=O)N1c1ccccc1` (stereo not drawn) is -39.4%.
As for `CC(C)c1cc(Br)ccc1OCCCN1C(=O)NC(C)(C)C1=O`, the Potency is 28.2 µM (active).
For the compound `Cc1cc(-c2nc3ccccc3s2)ccc1N`, the Potency is 7.94 µM (active).
Turning to `Cc1ccc2c(c1)Cc1nc3ccccc3nc1-2`, the Potency was 14.1 µM (active).
`COc1cccc2[nH]c3c(N4CCc5ccccc5C4)ncnc3c12`: the “activity, negative = inhibition” value is -33.4%.
Regarding `COc1ccc(NS(=O)(=O)c2cc(NC(=O)c3ccc(=O)[nH]c3)ccc2N2CCOCC2)cc1`, the “activity, negative = inhibition” value is 102%.
For the compound `CCC(=O)N1CCc2cc(Br)cc(S(=O)(=O)CCC(=O)NCc3ccccc3OC)c21`, the “activity, negative = inhibition” value was -75.9%.
On the same count and under the same terms, the value for `NS(=O)(=O)c1ccc(Nc2nc(-c3ccc(O)cc3O)cs2)cc1` was -33%; that for `COc1ccc(CN2CCNC(=O)C2CC(=O)N(C)Cc2ccno2)c(F)c1` (stereo not drawn) was -25.3%.
As for `CC(=O)c1cccc(NC(=O)CN2CCc3cc4c(cc3C2C)OCCCO4)c1` (stereo not drawn), the “activity, negative = inhibition” value was -31.7%.
Still for that read-out and setting: the figure for `c1nc(NCc2ccc3c(c2)OCO3)c2cc(-c3ccc4c(c3)OCCO4)ccc2n1` is -30.8%.
As to `Cc1cc2nc(N3C(=O)CNC3=S)sc2cc1C`, the Potency is 20 µM (active).
Regarding `Cc1ccc(CSCC(=O)N2CCN(Cc3ccc4c(c3)OCO4)CC2)cc1`, the “activity, negative = inhibition” value is -35.9%.
The same measure, in the same setting: the figure for `O=C(c1ccc(F)cc1)N1CCC(c2nc(-c3ccc(S(=O)(=O)N4CCCC4)cc3)no2)CC1` is -35.1%; for `CCN(CC)CCNC(=O)c1nn(-c2ccc(Cl)cc2)c2c1CCc1cc(OC)ccc1-2` it is -32.1%; for `Cc1ccc(Cl)cc1NC(=O)c1cc2ccccc2cc1O` it is -20.1%.
Regarding `CCCCn1c(=O)c(CCC(=O)OC(C)C(=O)Nc2cccc(Cl)c2Cl)nc2ccccc21` (stereo not drawn), the “activity, negative = inhibition” value was -31.2%.
The same measure, in the same setting: the figure for `Cc1ccc(C(=O)Cn2c(=N)n(N)c3ccccc32)cc1` is -55.9%.
Still for that read-out and setting: the value for `COc1cc(NC(=O)Cc2ccc(S(=O)(=O)N3CCOCC3)s2)c(OC)cc1Cl` was -38.1%; that for `CC1c2cc3c(cc2CCN1C(=O)c1ccc(C(F)(F)F)cc1)OCCCO3` (stereo not drawn) was -34.3%; that for `CCCNS(=O)(=O)c1cc(Br)cc2c1N(C(=O)CC)CC2` was 109%.
With `CCC(C)n1c(S(=O)(=O)O)nc2ccccc21` (stereo not drawn), the “activity, negative = inhibition” value is -41.2%.
As for `COc1ccccc1-c1nc(-c2ccccn2)no1`, the Potency is 14.1 µM (active).
Turning to `O=C(CSc1nnc(NC(=O)c2ccc3c(c2)OCO3)s1)NCc1ccco1`, the Potency was 17.8 µM (active).
As for `c1ccc(-c2cn3c(n2)-c2ccccc2C3)cc1`, the Potency is 7.94 µM (active).

For the origin of these results see PubChem BioAssay AID1347131 (National Center for Advancing Translational Sciences (NCATS), 2019).
